From PubChem
Sampled rows, rich in hits. Any-hit rate of the full collection: about 18%.
TDP1 inh = qHTS Assay for Inhibitors of Tyrosyl-DNA Phosphodiesterase (TDP1); recombinant TDP1, AlphaScreen DNA substrate cleavage; actives 0.28% (n = 350,000); Potency, µM (top dose mostly 130 µM), actives largely listed as inhibitors; Tyrosyl-DNA phosphodiesterase 1 (Homo sapiens), Q9NUW8; AID 485290, 2010; note: nearly all actives have a fitted effect of over 40% in size
Target sequence (Q9NUW8 whole entry, looked up): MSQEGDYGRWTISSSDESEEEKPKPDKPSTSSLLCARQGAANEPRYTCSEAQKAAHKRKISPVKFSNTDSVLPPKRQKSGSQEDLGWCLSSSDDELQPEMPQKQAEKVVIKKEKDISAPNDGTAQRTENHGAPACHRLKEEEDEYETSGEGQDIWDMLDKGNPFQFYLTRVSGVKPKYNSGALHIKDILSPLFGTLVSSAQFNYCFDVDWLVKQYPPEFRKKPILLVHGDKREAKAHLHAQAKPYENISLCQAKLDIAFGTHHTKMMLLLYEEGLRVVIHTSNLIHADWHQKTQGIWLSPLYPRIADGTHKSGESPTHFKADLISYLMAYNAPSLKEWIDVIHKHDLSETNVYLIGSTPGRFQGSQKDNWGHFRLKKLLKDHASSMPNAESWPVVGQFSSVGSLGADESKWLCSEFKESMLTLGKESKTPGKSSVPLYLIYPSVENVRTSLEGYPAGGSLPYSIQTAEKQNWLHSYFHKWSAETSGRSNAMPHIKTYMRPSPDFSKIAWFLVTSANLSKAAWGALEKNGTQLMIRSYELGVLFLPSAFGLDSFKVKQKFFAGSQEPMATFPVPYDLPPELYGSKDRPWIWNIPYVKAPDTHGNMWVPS
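Recombinant E. coli-expressed Tdp1 (1 nM) preincubated with compound 15 min at RT, then 5'-biotin/3'-phosphotyrosine-FITC DNA substrate (15 nM) added for 5 min. AlphaScreen beads (10 ug/ml) added, 10 min RT; tyrosine-FITC cleavage read as signal loss.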
DT40 TDP1 no CPT = qHTS for Inhibitors of human tyrosyl-DNA phosphodiesterase 1 (TDP1): qHTS in cells in absence of CPT; AID 686978, 2013; Potency, µM (doses to about 46.2 µM), hits mostly inhibitors; DT40 Tdp1-/- hTDP1 cells, no CPT, ATP luminescence, 48 h; actives 15% (n = 420,000); note: nearly all actives have a fitted effect of over 55% in size
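Chicken DT40 Tdp1-/- cells complemented with human TDP1, screened without camptothecin (DMSO vehicle only), 400 cells/well. Compounds pin-transferred, cells incubated at 37 °C for at least 48 hr. Growth read as ATP-dependent luminescence (CellTiter-Glo, 30 min at RT).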
IL-1B inflam inh = qHTS for Inhibitors of Inflammasome Signaling: IL-1-beta AlphaLISA Primary Screen | THP-1 LPS/ATP IL-1B secretion, AlphaLISA, 16 h; stronger effect = lower value | activity change, % at 57.5 µM | actives 4.7% (n = 360,000) | AID 743279, 2014; in the data active = activity change below about -50%; inconclusive = mostly about -30% to -49%
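THP-1 cells pretreated 1 hr with compounds (up to 57.5 uM final), then stimulated with LPS (250 ng/mL final) plus ATP (1.25 mM final); secreted IL-1B measured by AlphaLISA after 16 hr, decreased signal indicating inhibition.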
TDP1 cell CPT = qHTS for Inhibitors of human tyrosyl-DNA phosphodiesterase 1 (TDP1): qHTS in cells in presence of CPT; chicken DT40 Tdp1-/-;hTDP1 cells + 20 nM CPT, ATP luminescence, 48 h; Potency, µM (doses to about 46.2 µM), actives largely listed as inhibitors; actives 12% (n = 420,000); AID 686979, 2013; note: nearly all actives have a fitted effect of over 55% in size
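Chicken DT40 Tdp1-/- cells complemented with human TDP1, 400 cells/well, exposed to compounds plus 20 nM camptothecin for at least 48 h at 37 C; viability read as ATP content by CellTiter-Glo luminescence.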
TGFb SMAD3 inh = qHTS for Inhibitors of TGF-b. AID 588855, 2011. Potency, µM (highest dose often 46.1 µM), usual class: inhibitors. actives 1.2% (n = 410,000). HepG2 CAGA-GFP TGF-b/SMAD3 reporter, GFP fluorescence, 18 h; TGF-beta stimulated, 500 pg/mL final; note: nearly all actives have a fitted effect of over 65% in size
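TGF-beta reporter screen: HEPG2 CAGA-GFP, 1% FBS, 500 pg/mL TGF-beta final, 18 h; per-cell GFP summed per well; curves fitted and categorized by class.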
HepG2 tox = qHTS for Inhibitors of TGF-b: Cytotox Counterscreen; HepG2 CAGA-GFP viability, ATP luminescence, 18 h; Potency, µM (highest dose often 46.1 µM), most hits filed as cytotoxic; actives 0.76% (n = 410,000)
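HepG2 CAGA-GFP cells (1000/well, DMEM with 1% FBS) received compound, then TGF-beta at 500 pg/mL final, and were incubated 18 hours at 37 degrees C. Viability was read by CellTiter-Glo luminescence. Media-only wells were set as complete cell-killing and DMSO as no toxicity.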
Numbers stand for hits; - = inactive; ? = inconclusive; . = no result shown; [ ] = dose if it differs, or a comment. Unless noted, calls come from the whole dose curve; as a rule, active = well fitted curve in the direction sought with a large enough effect; inconclusive = small, poorly fitted or top-dose-only effect, or another doubt; inactive = no such curve, though single readings can be large; an effect the other way counts as inactive or inconclusive.

SMILES | TDP1 inh | DT40 TDP1 no CPT | IL-1B inflam inh | TDP1 cell CPT | TGFb SMAD3 inh | HepG2 tox
Clc1ccc(/C=C/c2ccc3ccccc3n2)c(Cl)c1 | . | ? | . | - | - | -
COC(=O)c1ccccc1NC(=S)NC(=O)c1ccc2ccccc2c1 | - | ? | - | ? | - | -
O=C(Nc1ccccc1)c1oc2ccccc2c1NC(=O)C1CC1 | - | ? | - | ? | - | -
CC(=O)NCCCS(=O)(=O)O | . | - | . | - | . | .
Cc1oc(-c2cccs2)nc1CN1CC[C@@](O)(c2ccccc2)[C@H]2CCCC[C@@H]21 | - | ? | -74 | ? | - | -
CC(C)CCNC(=O)C(c1ccc(O)cc1)N(Cc1cccs1)C(=O)C1COc2ccccc2O1 (stereo unspecified) | - | 16µM | -73 | 23µM | ? | -
CC1CC(=Cc2ccc([N+](=O)[O-])cc2)C(=O)O1 (stereo unspecified) | . | - | - | - | - | -
COc1ccccc1N1CCN(CCCNC(=O)c2nnc(Cc3c(F)cccc3Cl)o2)CC1 | - | ? | . | - | - | -
Cc1ccc(NC(=O)c2c(C)oc3ncnc(N4CCCCC4)c23)cc1Cl | - | 16µM | . | 16µM | - | -
CCOc1ccc(OCC)c(Nc2cc(C)nc3nc(C)nn23)c1 | - | ? | - | 18µM | - | -
CC1CN(C(=O)c2cc3cc([N+](=O)[O-])ccc3s2)CC(C)O1 (stereo unspecified) | - | - | - | - | - | -
Cc1ccc(S(=O)(=O)Nc2ccc3ccccc3c2)cc1 | . | ? | ? | ? | ? | -
CC(=O)c1cc2c(cc1NS(=O)(=O)c1ccccc1C)OCO2 | - | . | . | . | . | .
O=C(Nc1ccc(OC(F)F)c(Cl)c1)Nc1ccc2c(c1)OCO2 | - | 16.4µM | -78.9 | ? | ? | 11.2µM
CCCCCn1c(CN2CCN(c3cc(Cl)ccc3C)CC2)nc2c1c(=O)[nH]c(=O)n2C | - | 13µM | ? | 14µM | - | -
CC(=O)/C=C(\C)Nc1c(C)n(C)n(-c2ccccc2)c1=O | - | - | - | - | - | -
COc1ccc2[nH]c(C)c(CCN(Cc3cccs3)C(=S)Nc3ccccc3)c2c1 | - | ? | -50 | ? | ? | -
CCOC(=O)CSc1nnc(-c2cc(OC)c(OC)c(OC)c2)o1 | - | - | - | ? | - | -
Cc1ccc(Nc2c(-c3ccc(O)cc3)nc3cccc(C)n23)cc1 | - | ? | . | 23µM | ? | -
COC(=O)C(Cc1ccccc1)NC(=O)c1cccc(S(=O)(=O)N(C)C)c1 (stereo unspecified) | - | - | -89 | - | - | -
Cc1ccc(-n2c(O)c(C=Nc3cc(C)on3)c3ccccc3c2=O)c(C)c1 | - | 4.6µM | - | 1.6µM | - | -
CC(C)N=C1NN=C(c2ccc(F)cc2)CS1 | - | 23µM | - | 18µM | - | -
O=C1CC(c2cccc(Cl)c2)c2cc3c(cc2N1)CCC3 (stereo unspecified) | - | 2.9µM | - | 4.6µM | 10µM | -
O=[N+]([O-])c1ccc(COc2ccc(-c3[nH]ncc3-c3ccc(Cl)cc3)c(O)c2)cc1 | - | 23µM | -92 | ? | ? | -
CCC(=O)N1c2ccccc2CC1C(=O)NCCc1ccc(Cl)cc1 (stereo unspecified) | - | - | . | - | - | -
SMILES | TDP1 inh | DT40 TDP1 no CPT | IL-1B inflam inh | TDP1 cell CPT | TGFb SMAD3 inh | HepG2 tox
CSCC[C@H](NC(=O)[C@H](Cc1c[nH]c2ccccc12)NC(=O)CCNC(=O)OC(C)(C)C)C(=O)N[C@@H](CC(=O)O)C(=O)N[C@@H](Cc1ccccc1)C(N)=O | - | - | . | - | . | .
Nc1nc(CSC(=S)N2CCCCC2)nc(Nc2ccccc2)n1 | - | ? | ? | ? | - | -
Cc1ccc(S(=O)(=O)N2CCN(C(=O)COC(=O)c3ccc([N+](=O)[O-])o3)CC2)c(C)c1 | - | - | - | ? | - | -
C[C@@H]1CN([C@@H](C)CO)C(=O)CCCn2nncc2CO[C@H]1CN(C)C(=O)OCc1ccccc1 | . | - | - | - | - | -
Cc1nc(C)n(CC(C)C(=O)N2CCN(S(=O)(=O)c3ccc(Cl)cc3)CC2)n1 (stereo unspecified) | . | - | - | - | - | -
Cc1ccc(S(=O)(=O)N(C)C[C@@H]2OCc3cn(nn3)CCCC(=O)N([C@@H](C)CO)C[C@H]2C)cc1 | . | - | - | - | - | -
COc1ccc(CCNC(=O)Cn2nc(-c3ccc(Cl)cc3)ccc2=O)cc1OC | - | ? | . | ? | - | -
CN(C(=O)c1ccc(OC2CCN(CCc3ccccc3)CC2)cc1)C1CCCCC1 | - | ? | - | ? | - | -
CCN(c1ccc(OC)cc1)S(=O)(=O)c1ccc(-c2cc(C)no2)s1 | - | 14.6µM | - | - | - | -
Cc1cc(SCC(=O)c2ccc(Br)cc2)cc(C)[o+]1 | . | ? | . | ? | - | -
Cc1ccc(S(=O)(=O)c2cc3c(=O)n4ccccc4nc3n(CCc3ccccc3)c2=N)cc1 | . | 16µM | - | ? | - | -
CCn1c(C)[n+](Cc2ccccc2)c2ccc(Cl)cc21 | - | 12µM | - | 10µM | - | -
COc1cc2nc(N3CCCN(C)CC3)nc(NC3CCN(C)CC3)c2cc1OC | . | 18µM | . | 13µM | . | .
Fc1ccc(-c2ccc3c(c2)C2CC3CCN2Cc2ccc3c(c2)OCO3)cc1 (stereo unspecified) | . | 16µM | - | ? | - | -
CC(=O)Nc1ccc(C(=O)NCC2CCCCC2)cc1 | . | - | - | - | - | -
CC(=O)Nc1ccc(CN(C)c2c(C)nc3ccc(C(=O)NCCCN4CCCC4=O)cn23)cc1 | . | - | - | - | - | -
CCOc1ccc2c(c1)c(=O)c(C(=O)c1ccc3c(c1)OCO3)cn2Cc1cccc(F)c1 | - | 23µM | . | ? | ? | -
O=C(Nc1ccc2c(c1)OCCO2)C(c1ccccc1F)n1c(=O)c(-c2ccco2)nc2ccccc21 (stereo unspecified) | . | ? | - | 8.2µM | . | .
CN(C)S(=O)(=O)c1cccc(NC(=O)COC(=O)c2cc3ccccc3oc2=O)c1 | - | - | - | - | - | -
O=C(Nc1ccc(F)c(F)c1)c1cc(S(=O)(=O)N2CCc3ccccc32)ccc1F | - | 10µM | . | 10µM | ? | -
O=C(O)c1ccc(COc2ccccc2Cl)cc1 | - | - | - | - | - | -
COc1ccc(Nc2nnc(SCC(=O)N3CCCC3)s2)cc1 | - | ? | - | ? | - | -
C=CCOc1c(Cl)cc(CNCCCN2CCOCC2)cc1OC | . | - | - | 23µM | - | -
O=C(NC(NC(=S)Nc1c(Cl)cccc1Cl)C(Cl)(Cl)Cl)c1cccc([N+](=O)[O-])c1 (stereo unspecified) | - | 12µM | - | 21µM | - | -
